Screening results from PubChem.
PKA-R2B activ: activates the human PKA-R2B holoenzyme complex; 0.079% of 340,000 active; AID 504700; P22694+P31323; activation, % at 11.4 µM; PKA-R2B holoenzyme dissociation, Cy5-IP20 fluorescence polarization; R2B truncated from residue 108, S112A mutant; 0% DMSO only, 100% 113 µM cGMP;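 active means activation above a cutoff set at the mean over all compounds plus 3 SD, cut at about 18% in these data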;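 further: higher means more holoenzyme dissociation and a rise in polarization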
Target sequence (P31323 whole entry, looked up, other chains not shown, the tested form may be a part): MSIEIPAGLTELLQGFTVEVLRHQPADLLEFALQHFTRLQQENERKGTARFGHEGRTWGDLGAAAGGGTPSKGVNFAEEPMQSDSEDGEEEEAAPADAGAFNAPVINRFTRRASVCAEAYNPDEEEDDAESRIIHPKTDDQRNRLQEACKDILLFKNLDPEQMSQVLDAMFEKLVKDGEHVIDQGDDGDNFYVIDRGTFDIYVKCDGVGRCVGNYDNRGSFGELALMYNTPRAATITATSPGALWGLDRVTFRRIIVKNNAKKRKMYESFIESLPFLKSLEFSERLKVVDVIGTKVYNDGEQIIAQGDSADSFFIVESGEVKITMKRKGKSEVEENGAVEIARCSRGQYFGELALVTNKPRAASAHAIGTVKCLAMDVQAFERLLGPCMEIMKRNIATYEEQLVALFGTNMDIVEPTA
bovine MsrA act: bovine methionine sulfoxide reductase A activation; purified bovine MsrA, absorbance read-out; activation, % at 10.6 µM; 0.3% of 360,000 active; AID 602163; in the data active means activation above about 7.5%;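 further: 0% = vehicle and 100% = reference activator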
Mot1-301 SUMO: inhibitors of SUMOylation pathway: yeast Mot1-301 growth rescue; S. cerevisiae Mot1-301 growth rescue, ATP luminescence, 38.5C; percent above DMSO median, 100 means doubled; growth rescue, % at 18.8 µM; 1% of 320,000 active; AID 2716;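 active means every valid replicate shows activation above 250% relative to neutral control wells; inactive means the rest, any valid replicate at or below 250%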;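 further: OY570 slx delta 5 strain wells were the positive control but not used for scaling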
PKA-R1A act: PKA-R1A complex activation; PKA-R1A dissociation, Cy5-IP20 fluorescence polarization; scaled: DMSO 0%, 113 µM cGMP 100%; activation, % at 11.4 µM; 0.083% of 340,000 active; AID 504707;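 active means percent activation above the mean of all tested compounds plus 3 SD, cut at about 19% in these data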;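 further: higher means more PKAc released from R1A so a rise in polarization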
MsrA inh: bovine MsrA inhibition. purified bovine MsrA, absorbance read-out. inhibition, % at 15.5 µM. 0.75% of 360,000 active. AID 651718; in the data active means inhibition above about 4.5%;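 further: 0% = vehicle wells with enzyme and 100% = reference inhibitor wells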
R2B FP artifact: fluorescence polarization artifact in PKA-R2B activator counter-screen; shares compounds with PKA-R2B activ; FP artifact counterscreen; activation, % at 11.4 µM; 6% of 270 active; AID 504796; in the data active means activation above about 20%;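 further: Cy5 labelled IP20 peptide probe with compound but no PKA protein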
PKA-R2B act conf: PKA-R2B complex activation, confirmation; AID 504797; 9% of 270 active; shares compounds with PKA-R2B activ; fluorescence polarization; activation, % at 11.4 µM; in the data active means activation above about 19%
Target sequence (P31323 whole entry, looked up): as the sequence (P31323 whole entry, looked up, other chains not shown, the tested form may be a part) above
An asterisk follows results filed as active; . = no result given. In the library only some 2% were active in any assay of this set; here they are far more common.

SMILES	PKA-R2B activ	bovine MsrA act	Mot1-301 SUMO	PKA-R1A act	MsrA inh	R2B FP artifact	PKA-R2B act conf
Cc1ccnc(NC(=O)CS(=O)(=O)c2ccccc2)c1	2.1	-0.1	20.2	5.0	1.0	.	.
Cc1ccccc1C(=O)N1CCN(C(=O)C(=O)c2cccc(C(F)(F)F)c2)CC1	.	.	.	.	-0.6	.	.
Cc1c(Cl)c(C(=O)NC2C3CC4CC(C3)CC2C4)nn1C (stereo not given)	20.2*	-0.7	48.5	0.7	-0.3	3.5	0.9
Cc1ccc(-c2nc3c4ccccc4ccn3c2Cc2cccc(F)c2)cc1	.	.	.	.	0.6	.	.
COC(=O)Cc1cc(=O)n2[nH]cnc2n1	18.7*	-1.2	-22.0	-0.9	-1.2	2.6	-1.9
COc1ccccc1NC(=O)C1CCN(C(=O)C2CC(=O)N(c3ccc(C)cc3)C2)CC1 (stereo not given)	19.7*	2.7	11.3	5.3	-1.8	5.8	4.5
CCOC(=O)N1CCN(Cc2nc3c(c(=O)n(C)c(=O)n3C)n2Cc2ccc(F)cc2)CC1	19.1*	1.0	-10.7	-6.0	-0.2	3.7	3.7
N#Cc1nc(-c2cccs2)oc1NCC1CCCO1 (stereo not given)	19.0*	-6.9	0.0	2.5	3.8	1.3	0.8
Cc1cccc(C)c1N1CCN(c2nc(N(C)C)oc(=O)c2C#N)CC1	20.3*	-0.8	.	1.9	-0.7	2.2	4.6
O=[N+]([O-])c1cc(S(=O)(=O)N2CCCC2)ccc1N/N=C/c1ccccn1	-4.7	-1.8	-18.8	-14.1	0.2	.	.
OC(CCCN1CCC(O)(c2ccc(Cl)cc2)CC1)c1ccc(F)cc1 (stereo not given)	18.6*	-3.4	56.4	2.4	-0.1	5.5	2.4
O=C(CCS(=O)(=O)c1ccc(F)cc1)Nc1nnc(-c2ccc(F)cc2)o1	19.0*	-0.9	-3.5	-6.6	-0.9	-2.0	0.7
CC1C(=O)Nc2ccccc2N1C(=O)c1ccccc1 (stereo not given)	19.8*	-2.7	6.4	-5.2	0.2	5.7	1.1
COCCCNC(=S)N(CCCO)Cc1cc2cc3c(cc2[nH]c1=O)OCO3	2.6	-1.8	-1.9	7.2	1.7	.	.
CC(C)Oc1ccc(S(=O)(=O)N2CCCCC2)cc1NC(=O)CC1OC(=O)c2ccccc21 (stereo not given)	20.0*	-1.0	-9.0	-3.0	-0.4	-3.2	0.1
COc1ccc(CCN(Cc2nc3ccccc3c(=O)[nH]2)C(=O)C2CC2)cc1	18.8*	-15.8	-11.9	3.2	0.3	4.0	1.3
C[C@H]1COc2cc(NCCO)ccc2S(=O)(=O)N1	.	.	.	.	-0.6	.	.
CC1CCN(C(=O)CSc2nc3c(c(=O)n2C)SCC3)CC1	24.2*	-1.8	-7.6	10.3	1.5	5.2	0.4
COC(=O)C1=C(C)N(C)C(=NCc2cccc(C(F)(F)F)c2)NC1c1cccc(F)c1 (stereo not given)	.	.	.	.	-0.6	.	.
Cc1[nH]c2ccccc2c1C(=O)c1c(N)[nH]c(C(=O)c2ccccc2)c1-c1ccc(Cl)cc1	.	.	.	.	0.9	.	.
O=C1CCC(C(=O)OCC(=O)N2N=C3/C(=C\c4ccccc4)CCCC3C2c2ccccc2)N1 (stereo not given)	-0.1	-0.4	.	2.8	0.9	.	.
O=C(c1ccco1)N1CCN(C(=O)c2ccc(CS(=O)c3ccc(Cl)cc3)o2)CC1 (stereo not given)	18.8*	-2.4	1.1	-4.0	0.4	4.7	-1.0
O=C(CCSCCC(=O)NCC1CCCO1)NCC1CCCO1 (stereo not given)	20.4*	-2.1	20.7	-1.7	0.5	4.3	-0.2
CC(=O)N1CCN(c2ccc(NC(=O)C(C)Oc3ccc(Cl)cc3Cl)cc2)CC1 (stereo not given)	19.4*	-2.7	-18.4	-6.2	-1.1	1.9	2.9
CC(=O)Nc1ccc(S(=O)(=O)NNC(=O)COc2cc(C)ccc2C(C)C)cc1	20.4*	-3.1	-9.3	6.7	-0.9	3.0	-0.5
SMILES	PKA-R2B activ	bovine MsrA act	Mot1-301 SUMO	PKA-R1A act	MsrA inh	R2B FP artifact	PKA-R2B act conf
Clc1cccc(N/N=C/c2ccc(N3CCOCC3)s2)c1	21.3*	-0.9	187.4	7.5	0.9	6.2	-1.5
Cc1ccc(SC(CC(=O)c2ccc(F)cc2)C(=O)O)cc1 (stereo not given)	-6.7	-11.9	-3.7	-7.0	1.0	.	.
COc1cc2cc(CN(Cc3ccc4c(c3)OCO4)C(=O)c3ccco3)c(=O)[nH]c2cc1OC	20.9*	-9.7	0.2	-2.9	2.7	5.3	2.4
CN1CCN(c2cc(CNC[C@H]3O[C@@H](n4cnc5c(=O)[nH]c(N)nc54)[C@H](O)[C@@H]3O)ccc2F)CC1	.	-1.1	.	.	0.5	.	.
CCc1cc2c(=O)n(CC(=O)NC3CCCCC3)cnc2s1	18.7*	-4.1	8.9	9.2	1.0	-0.7	1.2
c1ccc(-c2ccc(OCCCn3cncn3)cc2)cc1	7.3	-13.8	78.1	4.2	0.8	.	.
Cc1onc(-c2ccccc2Cl)c1C(=O)NCc1cccnc1	20.3*	-9.2	-16.7	10.0	0.3	3.1	4.8
COc1ccc(S(=O)(=O)N2CCC(C(=O)Nc3c(F)cccc3F)CC2)cc1	21.4*	-1.5	2.4	-5.2	-0.6	2.7	1.4
Nc1[nH]c(C(=O)c2ccccc2)c(-c2ccc3ccccc3c2)c1C(=O)NCc1cccc2ccccc12	.	.	.	.	1.8	.	.
Cc1oc(/C=N/NC(=O)CC2(C)OCCO2)cc1Br	-10.0	-9.0	4.6	-12.1	-0.5	.	.
O=C(CC(Nc1ccc(F)cc1)c1ccccc1)c1ccccc1 (stereo not given)	-0.9	-10.9	-17.4	-3.6	-0.9	.	.
O=c1[nH]cnc2ncc(-c3ccc(O)cc3)nc12	20.4*	-4.6	2.6	-9.7	0.2	7.1	6.8
COc1ccc(-c2ccc(C(=O)NCc3ccc(N4CCN(C)CC4)cc3)c3occc23)c(C)c1	.	-1.2	.	.	0.0	.	.
O=C(O)CCC(=O)NNC(=O)CCC(=O)Nc1ccccc1	.	-3.7	2.9	.	-0.6	.	.
COc1cc2c(c(OC)c1OC)[C@@]1(c3ccccc3)CCCCC[C@H]1[C@@H]2NC(=O)C(F)(F)F	.	.	.	.	0.7	.	.
Cc1ccc(CNC(=O)c2ccc3c(=O)n(CC4CCCO4)c(=S)[nH]c3c2)cc1 (stereo not given)	5.3	-5.7	-0.5	-5.4	-0.9	.	.
CCN1CCN(c2ccc(S(=O)(=O)N3CCOCC3)cc2NC(=O)c2ccc(F)cc2Cl)CC1	19.0*	-0.5	-5.9	-0.9	2.9	1.6	0.5
O=C(c1cc(F)c(F)cc1Cl)N1CCN(c2ncccn2)CC1	19.3*	-6.9	0.8	-8.5	-0.1	-0.1	-2.1
O=C1NC(Cc2ccccc2)c2nc3ccc(F)cc3c(=O)n2-c2cc3ccccc3cc21 (stereo not given)	-4.7	-6.0	.	-0.5	1.7	.	.
O=C(COC(=O)COc1ccc(Cl)cc1)Nc1ccc2c(c1)OCCO2	18.5*	0.2	18.7	0.6	-0.8	3.4	4.2
COc1cc(-c2nc3ccccn3c2/N=C/c2ccccc2)ccc1O	7.8	-3.4	-4.9	-7.4	4.0	.	.
